High-throughput results: PubChem, National Center for Advancing Translational Sciences (NCATS)
Cruzain inh noDet = blocks cruzain activity in detergent-free assay; P25779; Potency, µM, inactives show max response, negative = inhibition, most hits filed as inhibitors; 2.3% of 200,000 active; purified cruzain, Z-FR-AMC fluorescence, no detergent;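 also: plate controls were enzyme without inhibitor for no effect and buffer without enzyme for full effect; nearly all actives have a fitted effect of over 40% in size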
Target sequence (P25779 123-467 limits assumed): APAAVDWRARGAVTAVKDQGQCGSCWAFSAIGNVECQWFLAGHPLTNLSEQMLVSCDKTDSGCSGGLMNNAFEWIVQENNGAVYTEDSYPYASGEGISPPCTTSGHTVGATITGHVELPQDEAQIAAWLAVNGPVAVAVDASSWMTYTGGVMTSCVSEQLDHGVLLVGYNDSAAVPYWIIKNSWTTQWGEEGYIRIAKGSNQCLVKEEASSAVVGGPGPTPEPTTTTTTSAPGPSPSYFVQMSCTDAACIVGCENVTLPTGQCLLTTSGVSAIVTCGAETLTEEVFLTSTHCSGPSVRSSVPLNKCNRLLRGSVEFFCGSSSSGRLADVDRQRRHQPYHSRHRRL
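Purified cruzain at 1.5 nM, pre-incubated 15 min with compound at room temperature in 100 mM sodium acetate pH 5.5, 5 mM DTT, 0.00005% Triton X-100. Reaction started with 2 uM Z-FR-AMC; AMC fluorescence increase over 60 s gives rate.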
Cruzain Triton = blocks cruzain activity in presence of Triton detergent; purified cruzain, Z-FR-AMC fluorescence, 0.01% Triton; Potency, µM, without a hit: max response, negative = inhibition, actives largely listed as inhibitors; 0.43% of 200,000 active; AID 1478;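 also: plate controls were neutral wells for no effect and buffer without enzyme for full effect; nearly all actives have a fitted effect of over 40% in size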
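15 min RT preincubation of 1.5 nM cruzain with compound, then 2 uM Z-FR-AMC added; kinetic AMC fluorescence, 60 s delta. Triton X-100 0.01%, pH 5.5.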
The depositor's hits bear a star; ? = inconclusive; ! = not confirmed by another sample. Compounds with a hit are over-represented: about 2.5% of the library has one in this group of screens. Calls follow the shape of the dose curve; as a rule, active = well fitted curve in the direction sought with a large enough effect; inconclusive = small, poorly fitted or top-dose-only effect, or another doubt; inactive = no such curve, though single readings can be large; an effect the other way counts as inactive or inconclusive. Potency is read from the fitted curve at half-maximal effect.

SMILES	Cruzain inh noDet	Cruzain Triton
O=C1CC(N2C(=O)/C(=C/C=C/c3ccccc3)SC2=S)C(=O)N1c1ccccc1 (stereo not drawn)	16µM*	-6%
Cc1ccc(S(=O)(=O)n2ccc(-c3cccc(OCc4c(F)cccc4Cl)c3)n2)cc1	7.9µM*	5%
Cc1cc(OCC(=O)N(Cc2ccc(N(C)C)cc2)CC2CCCO2)ccc1Cl (stereo not drawn)	25%	-3%
Cc1cc(C(C)(C)C)cc(CNC2CCCCC2)c1O	0%	11%
NC(=NCc1ccccc1)NC(=O)c1nc(Cl)c(N)nc1N	14µM*!	-13%
COc1cc(NC(=O)c2cccs2)c(C(=O)OCC(=O)c2cc(C)n(-c3ccc(F)cc3)c2C)cc1OC	4µM*	-2%
Cc1ccccc1N1C(=O)CC(Sc2nnc(-c3ccccc3)o2)C1=O (stereo not drawn)	3%	-3%
Cc1ccc(-n2c(=O)c3c(cnn3C)n(CC(=O)Nc3ccc(C)cc3C)c2=O)cc1	26%	-1%
COc1ccc(C(=O)c2sc(Nc3ccccc3)c(C(=O)Nc3ccc(OC)c(OC)c3)c2N)cc1	-22%	-7%
Cc1cc(C)cc(Nc2nc3cc(Cl)c(Cl)cc3nc2-n2nc(C)cc2C)c1	-15%	0%
Cc1cc(C)n2nc(CC(=O)NCc3ccccc3Cl)nc2n1	8%	16µM*
CSc1cccc(NC(=O)C2CCN(S(C)(=O)=O)CC2)c1	1%	10%
CN(C)c1ccc(Nc2ncnc3c2c(-c2ccccc2)cn3-c2cccc(Cl)c2)cc1	-3%	8%
Cc1onc(-c2ccccc2)c1C(=O)NC(=S)Nc1sc2c(c1C#N)CCCC2	13µM*	-8%
Cn1c(=O)n(C)c2cc(CNCc3ccccc3Cl)ccc21	-6%	0%
CCOC(=O)c1cc2cc3ccccc3cc2[nH]1	25µM*	-6%
O=C(Nc1nc(-c2cccs2)cs1)c1ccc(S(=O)(=O)N2CCCC2)cc1	-17%	2%
COc1ccc(-n2c(-c3ccc(F)cc3)cn3c4c(=O)n(C)c(=O)n(C)c4nc23)cc1	3%	1%
Cc1cccc(-c2cc(NC(=O)COc3ccccc3F)n(-c3ccccc3)n2)c1	-4%	3%
COc1ccc(-c2nc3sc(CCNC(=O)C(=O)Nc4cccc(NC(C)=O)c4)c(C)n3n2)cc1	3%	-2%
Cc1c(Br)c([N+](=O)[O-])nn1CCCC(=O)Nc1sc2c(c1C#N)CCC2	1%	-16%
CCOC(=O)C1=NN(c2ccc(OC)cc2)C(c2ccccc2)CC1=O (stereo not drawn)	-9%	-11%
COc1cccc(C(=O)Nc2ccccc2C(=O)OCc2cc(=O)n3c4c(sc3n2)CCCC4)c1	2%	0%
Cc1nc(N)sc1-c1csc(NCc2ccccc2)n1	32µM*	-15%
CCC1CCc2c(sc(NC(=O)C3c4ccccc4Oc4ccccc43)c2C(=O)OC)C1 (stereo not drawn)	4µM*	1%
SMILES	Cruzain inh noDet	Cruzain Triton
CC1=C(c2ccc(C)c(C)c2)S(=O)(=O)N=C1N1CCC(C(=O)NCc2ccc(N(C)C)cc2)CC1	?	-9%
O=C(NCCCc1nc2ccccc2n1Cc1ccccc1Cl)C1CCCCC1	-8%	-6%
COCCCNc1nc2c(-c3ccccc3)nnn2c2ccccc12	3%	0%
CCC(C)C(=O)Nc1nc(C)c(-c2csc(Nc3cc(Cl)ccc3OC)n2)s1 (stereo not drawn)	-16%	1%
CCC(=O)N1CCc2cc(Br)cc(S(=O)(=O)N3CCCC(C(=O)NCc4cccc(OC)c4)C3)c21 (stereo not drawn)	?	1%
COc1cccc(NC(=O)CSc2nc3n[nH]c(C)c3c(=N)n2-c2cccc(OC)c2)c1	?	0%
COc1cccc(NC(=O)C(OC(=O)/C=C/c2ccc3c(c2)OCO3)c2ccccc2)c1 (stereo not drawn)	20µM*	-5%
O=C(COC(=O)c1ccc(Sc2ccccc2)c([N+](=O)[O-])c1)NC1CCCc2ccccc21 (stereo not drawn)	13µM*	2%
COc1ccc(S(=O)(=O)N2CCN(Cc3nc4ccc(C)cc4o3)CC2)cc1Cl	35%	-2%
CCC(=O)Nc1sc2c(c1C(=O)Nc1ccccc1C)CCC(C)C2 (stereo not drawn)	-8%	-1%
O=C(c1ccccc1)c1nn(-c2ccc(Cl)cc2)cc1C(=O)c1cc2ccccc2oc1=O	25µM*	-5%
CCCC(=O)NCc1nc2cccnc2n1Cc1ccc(F)cc1	1%	-1%
N[C@@H](Cn1ccc(=O)n(Cc2ccccc2C(=O)O)c1=O)C(=O)O	9%	-4%
C(=N\Nc1nc2ccccc2s1)/c1cccs1	-2%	-5%
O=C(NCCc1ccc(Cl)cc1)c1nnc(Cc2ccc(F)cc2)o1	-9%	0%
CC(C)CC(C(=O)Nc1oc(-c2ccco2)c(-c2ccco2)c1C#N)N1C(=O)c2ccccc2C1=O (stereo not drawn)	32µM*	-22%
CCC(=O)N1c2ccccc2CC1C(=O)NCCc1ccccc1 (stereo not drawn)	-1%	0%
Cc1c(Cl)cccc1NS(=O)(=O)c1ccc(NS(=O)(=O)c2ccc3c(c2)OCCO3)cc1	-26%	-9%
COc1ccc(-c2noc(CSc3nc4sc(C)c(C)c4c(=O)n3-c3ccccc3)n2)cc1	7.9µM*	-3%
COc1ccccc1C1C2=C(N=c3s/c(=C/c4cccc(OCC(=O)O)c4)c(=O)n31)c1ccccc1CC2 (stereo not drawn)	?	28µM*
COc1cc(C(=O)N2CCc3c([nH]c4ccccc34)C2c2ccc(C)cc2)cc(OC)c1OC (stereo not drawn)	16%	-4%
Clc1ccc(CSc2ncnc3c2ncn3[C@@H]2CCCCO2)cc1	-6%	-3%
COc1ccc(-c2c(C#N)c(SCC(=O)Nc3ccccc3C)nc(C)c2C(=O)Nc2ccc(Cl)cc2)cc1	-21%	6%
O=C(CCN1CCc2ccccc2C(c2ccccc2)C1)c1ccc2c(c1)OCCO2 (stereo not drawn)	16µM*	28µM*
Nc1c(C(=O)c2ccccc2)sc2c1c(=O)[nH]c(=O)n2-c1ccccc1	11%	-8%
SMILES	Cruzain inh noDet	Cruzain Triton
CC(C)NC(=O)CSc1nc(-c2cccs2)cc(-c2ccccc2)c1C#N	20µM*	-7%
Cc1nn(CC(=O)NCc2ccccc2Cl)c(=O)c2nn(-c3ccccc3)c(C)c12	16%	4%
O=C1OCCN1C(=O)[C@H]1[C@H](c2ccc(Cl)cc2)C(c2ccc(F)cc2)=NN1c1ccccc1	?	3%
COC(=O)c1ccc(Cl)cc1NC(=O)NC(C)c1c(-n2cccc2)sc(C)c1C (stereo not drawn)	?	-2%
Cc1ccc(NC(=O)CN2C(=O)CSc3ccc(S(=O)(=O)N4CCCC4)cc32)cc1F	-1%	-6%
O=C(NC1=NCCS1)c1cc(-c2ccc(-c3ccccc3)cc2)nc2ccccc12	7.9µM*	-3%
CCOC(=O)c1ccc(NC(=O)c2cc3sccc3n2Cc2ccc(Cl)cc2)cc1	10µM*	2%
Cc1cc(C)cc(OCC(=O)Nc2ccc(N3CCCC3)cc2)c1	4µM*	?
O=C(Nc1ncc(Cc2cccc(Cl)c2Cl)s1)c1ccc([N+](=O)[O-])cc1	-22%	4%
COCOc1c2c(c(OCOC)c3c(OCOC)cccc13)/C(=N/NS(C)(=O)=O)C1=C2CCCC1	-8%	2%
Cc1ccc(C)c(CN2C(=O)c3ccccc3S(=O)(=O)c3ccc(C(=O)Nc4cc(F)ccc4F)cc32)c1	16µM*	-2%
CC(C)[C@H](NC(=O)OCc1ccccc1)C(=O)N[C@H](C=O)Cc1ccccc1	0.032µM*	0.032µM*
COc1ccc(-n2c3c(cc(-c4nc(-c5ccc(Cl)cc5)cs4)c2=O)C(=O)CC(C)(C)C3)cc1	3%	-2%
CCc1ccc(-c2nc3cc(NC(=O)c4ccc(F)cc4)ccc3o2)cc1	?	1%
Cc1ccc(-n2c(=O)[nH]c3cc(C(=O)NCCc4ccccc4)ccc3c2=O)cc1	16µM*	-1%
COC(=O)[C@@]1(Cc2ccccc2)[C@H]2c3cc(C(=O)N(C)C)n(Cc4cc(F)c(F)c(F)c4)c3C[C@H]2CN1C(=O)c1ccccc1	?	-5%
Nc1c(C(=O)NCC2CCCO2)sc2nc3c(c(-c4ccco4)c12)CC/C3=C\c1ccco1 (stereo not drawn)	-4%	28µM*
NC(=O)CSc1nnc(-c2cc(-c3cccs3)nc3ccccc23)o1	-18%	-10%
